From PubChem BioAssay AID504832 (National Center for Advancing Translational Sciences (NCATS), 2011) come the findings set out here.

The whole screen tested about 310,000 compounds, of which about 18,000 (5.8%) were called active. Not shown: some 22% with an inconclusive outcome. The list comes from a sample in which actives are over-represented; it also holds similar structures and randomly drawn compounds. Values without a mark were called inactive. The call rests on the fitted dose curve; in most records, active means well fitted inhibition curve with a large enough effect; inconclusive means small, poorly fitted or top-dose-only effect, or another doubt; inactive means no such curve, though single readings can be large or run the other way.
On the % scale 0 is the no-effect control and ±100 the full control effect; potency means the concentration at half of the fitted maximal effect.

This test can be described thus: Primary qHTS for delayed death inhibitors of the malarial parasite plastid, 48 hour incubation. The conditions noted are these: P. falciparum luciferase growth in erythrocytes; series mostly up to 28.7 µM; activity change, negative = inhibition: at the top concentration. An outline of the steps: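 First compound was added to culture medium, then infected red cells at 0.1% parasitemia and 2% hematocrit (final). After incubation at 37 C under 5% CO2, luciferase detection reagent was dispensed and light output recorded.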
A general note: Quantitative high-throughput screening tests each substance at several concentrations.
For `CN(CC(=O)Nc1ccc(Cl)c(C(F)(F)F)c1)C(=O)CCC(=O)c1ccccc1`, the “activity change, negative = inhibition” value was -24.2%.

As to `CCCCNC(=O)C1CCCN(S(=O)(=O)c2ccc(S(=O)(=O)NCC(C)C)cc2)C1` (centres undefined), the “activity change, negative = inhibition” value was -13.8%.

For `CC(=O)O[C@H]1c2ccccc2-c2ccccc2[C@@H]1OC(C)=O`, the “activity change, negative = inhibition” value is 23.1%.

As to `O=C(COC(=O)c1cccs1)Nc1ccccc1Cl`, the “activity change, negative = inhibition” value was 4.31%.

Take `CCOC(=O)c1c(CN2CCOCC2)n(-c2ccccc2)c2ccc(O)cc12`: the Potency was 10.4 µM (active).

For the compound `COc1cc(/C=N\NC(=O)CNC(=O)c2cccc([N+](=O)[O-])c2)ccc1O`, the “activity change, negative = inhibition” value is 17.5%.

`COc1ccc(Nc2ncnc3sc(C)cc23)cc1`: the “activity change, negative = inhibition” value was 28.5%.

As for `Cc1nc(COc2cc3oc(=O)cc(C)c3cc2Cl)cs1`, the “activity change, negative = inhibition” value is 56.1%.

On to `CCCN(CCC)c1nc2c(C)cccn2c(=O)c1/C=C1/SC(=S)N(Cc2ccco2)C1=O`, for which the Potency is 1.31 µM (active).

For `Cc1ccccc1NC(=O)CSc1nc2ccc(Nc3nc(N4CCOCC4)nc(N4CCOCC4)n3)cc2s1`, the “activity change, negative = inhibition” value is -8.19%.

Take `O=S(=O)(O)Oc1c[nH]c2ccccc12`: the Potency is 7.38 µM (active).

On to `COc1ccc(NC(=O)N2CCCC2C(=O)NCc2ccccc2Cl)cc1` (centres undefined), for which the “activity change, negative = inhibition” value was -14.8%.

Take `COc1ccc(C(C)NC(=O)C23CC4CC(CC(C4)C2)C3)cc1` (centres undefined): the “activity change, negative = inhibition” value is -3.72%.

On to `FC(F)(F)c1cnc(Oc2ccccc2-c2nnc(-c3ccc(Cl)cc3)o2)c(Cl)c1`, for which the Potency was 4.15 µM (active).

Regarding `O=C(NCc1ccccc1Cl)C1CCCN1S(=O)(=O)c1ccc(F)cc1` (centres undefined), the “activity change, negative = inhibition” value was -18.1%.

On to `COc1cc(C(=O)Nc2oc(-c3ccccc3)c(-c3ccccc3)c2C#N)cc(OC)c1OC`, for which the “activity change, negative = inhibition” value is 15.7%.

As for `COC(=O)C1C(=O)NCC1c1ccc(OC)cc1` (centres undefined), the “activity change, negative = inhibition” value is 23.4%.

Turning to `Cc1cc(NC(=O)c2ccco2)c(=O)n(Cc2c(F)cccc2Cl)c1`, the “activity change, negative = inhibition” value is -0.249%.

With `Cc1ccc(C)c(N2CCN(C(=O)Cn3ncn4cccc4c3=O)CC2)c1`, the “activity change, negative = inhibition” value is 31.9%.

Turning to `Cc1cccnc1CCNC(=O)C1CCC(=O)N(Cc2cccc(F)c2)C1` (centres undefined), the “activity change, negative = inhibition” value was 7.78%.

Consider `COc1cccc(C(O)c2nc3ccccc3n2C)c1` (centres undefined), for which the “activity change, negative = inhibition” value was 12%.

Consider `COc1ccc(CSc2nnnn2-c2ccc(C(=O)O)cc2)cc1`, for which the “activity change, negative = inhibition” value was 27.6%.

For the compound `CC(=O)N1CCCc2cc(S(=O)(=O)N3CCCC(C(=O)N4CCN(c5cccc(Cl)c5)CC4)C3)ccc21` (centres undefined), the Potency was 4.15 µM (active).

As to `CCCCCCn1c(SCC(=O)c2ccccc2)nc2c1c(=O)[nH]c(=O)n2C`, the “activity change, negative = inhibition” value is 0.0882%.

As for `CCCNC(=O)c1cnc(-c2ccccc2)nc1-c1ccccc1`, the “activity change, negative = inhibition” value was 0.447%.

Turning to `Cc1nn(CC(=O)NCCc2ccccc2)c(=O)c2cc3occc3n12`, the “activity change, negative = inhibition” value was 22.7%.

`COc1ccc(/C=N/NC(=O)c2ccc(Cl)cc2)cc1COC(C)=O`: the “activity change, negative = inhibition” value was 3.27%.

On to `Cc1ccnc(N2CCCC(C(=O)NC3CC3)C2)n1` (centres undefined), for which the “activity change, negative = inhibition” value is -1.35%.

For `Cc1ccc(-c2cc(C(F)(F)F)n3ncc(C(=O)N4CCCCC4c4cccnc4)c3n2)cc1` (centres undefined), the Potency was 1.65 µM (active).

On to `CCn1c(SCC(=O)NNC(=O)c2ccc(OC)cc2)nnc1C(C)C`, for which the “activity change, negative = inhibition” value is 5.7%.

In the case of `COc1cccc(C(=O)Nc2c3c(nn2-c2cccc(C)c2C)CS(=O)(=O)C3)c1OC`, the Potency is 10.4 µM (active).

Take `CCC(=C/c1sc2ccc3ccccc3c2[n+]1C)/C=C1\Sc2ccc3ccccc3c2N1C`: the Potency is 0.928 µM (active).

Turning to `CSc1ccccc1NC(=O)c1ccc2c(c1)CCN2S(C)(=O)=O`, the “activity change, negative = inhibition” value was 41.5%.

With `COc1cc(/C=N/N2CCN(c3ccccc3)CC2)ccc1OC(C)=O`, the “activity change, negative = inhibition” value was -1.15%.

As for `N#Cc1c(NC(=O)CCCN2C(=O)c3ccccc3C2=O)oc(-c2ccccc2)c1-c1ccccc1`, the “activity change, negative = inhibition” value is 11.4%.

On to `CN(C)C(=O)CCC(=O)N1CCCCC1C(=O)Nc1ccc(Oc2ccccc2F)cc1` (centres undefined), for which the “activity change, negative = inhibition” value is 27.6%.

Consider `COc1ccc(-n2c(SCC(=O)OC(C)C)nnc2-c2ccccn2)cc1`, for which the “activity change, negative = inhibition” value is 1.41%.

`CN(C)CCCN1C(=O)CSC1c1ccc([N+](=O)[O-])cc1` (centres undefined): the “activity change, negative = inhibition” value was -1.3%.

Consider `O=C(Nc1ccccc1C(=O)NCC1CCCO1)c1ccccc1F` (centres undefined), for which the “activity change, negative = inhibition” value is -13.4%.

As for `Cc1ccc(-c2noc(C3CCCN(C(=O)c4cccc(Cl)c4)C3)n2)o1` (centres undefined), the “activity change, negative = inhibition” value is 100%.

In the case of `Cc1ccccc1Nc1c([N+](=O)[O-])ccc2nonc12`, the “activity change, negative = inhibition” value was -12.3%.

On to `Cn1c(=O)c(=O)n(C)c2cc(S(=O)(=O)CCC(=O)N3CCCCC3)ccc21`, for which the “activity change, negative = inhibition” value was -2.89%.

In the case of `Cc1nc(-c2ccc(F)cc2)c(CC(=O)N2CCN(S(=O)(=O)c3ccc(F)cc3)CC2)s1`, the “activity change, negative = inhibition” value was -11.8%.

For the compound `CCN(CC)c1ccc(NC(=O)CN2C(=O)NC3(CCc4ccccc43)C2=O)cc1` (centres undefined), the “activity change, negative = inhibition” value is -23.1%.

As for `COc1cc(NC(=O)CSc2ccc(-c3cccnc3)nn2)cc(OC)c1`, the “activity change, negative = inhibition” value is -21.3%.

As for `Cc1ccc(NC(=O)CSc2sc3c(O)cc(=O)[nH]c3c2C#N)cc1C`, the “activity change, negative = inhibition” value was 15.9%.

For `COc1ccc(NS(=O)(=O)c2ccc(F)cc2F)cn1`, the “activity change, negative = inhibition” value was 38.3%.

As to `COc1ccccc1C(c1nnnn1CC1CCCO1)N1CCN(c2ccccc2)CC1` (centres undefined), the Potency was 11.7 µM (active).

As for `OC(c1ccc(Cl)cc1)C(CN1CCOCC1)c1ccccc1` (centres undefined), the Potency was 2.33 µM (active).

As for `CCc1ccccc1NC(=O)/C(=C/c1ccccc1)c1ccccc1`, the Potency is 5.22 µM (active).

In the case of `COc1ccc(C(C)NC(=S)NC2CCCCC2)cc1OC` (centres undefined), the Potency was 2.08 µM (active).

`Cc1cc(S(=O)(=O)NC2CCCC2)ccc1-n1cnnn1`: the “activity change, negative = inhibition” value was -4.46%.

With `Oc1ccc2ccccc2c1N=Nc1nccs1`, the Potency is 13.1 µM (active).

As to `O=C(CCCN1C(=O)/C(=C\c2ccco2)SC1=S)Nc1cccc2ccccc12`, the “activity change, negative = inhibition” value is 5.18%.
